GLD-1 RNA inh = GLD-1-TGE RNA interaction inhibition (C. elegans) | Q17339 | purified GLD-1 + fluorescein TGE RNA, fluorescence polarization | inhibition, % at 5.96 µM | actives 0.44% (n = 320,000);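 active = percent inhibition above a per-plate cutoff, the plate mean of test compounds plus 3 SD, cut at about 30% in these data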;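 note: 0% = DMSO wells with GLD-1 and probe and 100% = wells lacking GLD-1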
MCL1 BIM primary = MCL1-BIM-BH3 interaction inhibition (human). GST-MCL1 / FITC-Bim-BH3 fluorescence polarization. inhibition, % at 10.9 µM. actives 0.68% (n = 320,000). AID 2057;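 active = inhibition above the mean inhibition of all tested compounds plus 3 SD, set per campaign, cut at about 40% in these data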;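 note: 0% = DMSO wells and 100% = unlabeled Bim-BH3 peptide control; higher means more loss of mP so more displacement of Bim peptide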
BCLXL inh = blocks human Bcl-xL binding to Bim BH3 peptide. Q07817. GST-Bcl-xL / FITC-Bim BH3 peptide fluorescence polarization. inhibition, % at 10.9 µM. actives 0.7% (n = 320,000). AID 2129;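 active = inhibition above the mean of all tested compounds plus 3 SD, cutoff set per campaign, cut at about 30% in these data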;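 note: 0% = DMSO wells and 100% = unlabeled Bim-BH3 peptide competitor; inhibitors lower millipolarization by displacing the labeled peptide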
Target sequence (Q07817 whole entry, looked up): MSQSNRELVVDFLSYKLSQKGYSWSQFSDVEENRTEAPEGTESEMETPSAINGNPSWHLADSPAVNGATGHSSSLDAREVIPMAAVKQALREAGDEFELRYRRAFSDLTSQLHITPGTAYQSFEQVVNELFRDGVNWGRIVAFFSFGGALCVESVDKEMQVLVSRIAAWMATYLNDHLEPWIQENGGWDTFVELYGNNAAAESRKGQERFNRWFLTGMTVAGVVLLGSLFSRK
LANA-H2B inh = blocks KSHV LANA binding to histone H2A/H2B; actives 0.6% (n = 320,000); Q9QR71; cell-free LANA-H2A/H2B peptide, fluorescence polarization; inhibition, % (concentration not given with the values); in the data active = inhibition mostly above about 10%, no sharp cut-off; inactive = mostly below about 6.7%
Yeast superoxide = lowers age-related superoxide in aged yeast cells; actives 0.18% (n = 330,000); AID 2690; S. cerevisiae aged cells, superoxide DHE fluorescence; stronger effect = lower value; superoxide response (% of plate mean), % at 10 µM;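 active = superoxide response under a set limit, about three screen SD below normal, cut at about 65% in these data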;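 note: yeast aged for seven days with compound at 30 °C before DHE staining; 100% = average MFI of all compound-treated wells on the plate with controls excluded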
MEX-5 binding = C. elegans MEX-5 TCR-2 RNA binding activity; Q9XUB2; MEX-5/FITC-TCR2 RNA binding, fluorescence polarization; stronger effect = lower value; activity score (negative = inhibition of binding), % at 10 µM; actives 0.38% (n = 300,000);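 active = inhibition past about -25% in most replicates, and total fluorescence under double the plate's negative control median, limit read from the data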;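 note: 0% = DMSO and -100% = 5 µM competing unlabeled TCR2 RNA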
Target sequence (Q9XUB2 whole entry, looked up): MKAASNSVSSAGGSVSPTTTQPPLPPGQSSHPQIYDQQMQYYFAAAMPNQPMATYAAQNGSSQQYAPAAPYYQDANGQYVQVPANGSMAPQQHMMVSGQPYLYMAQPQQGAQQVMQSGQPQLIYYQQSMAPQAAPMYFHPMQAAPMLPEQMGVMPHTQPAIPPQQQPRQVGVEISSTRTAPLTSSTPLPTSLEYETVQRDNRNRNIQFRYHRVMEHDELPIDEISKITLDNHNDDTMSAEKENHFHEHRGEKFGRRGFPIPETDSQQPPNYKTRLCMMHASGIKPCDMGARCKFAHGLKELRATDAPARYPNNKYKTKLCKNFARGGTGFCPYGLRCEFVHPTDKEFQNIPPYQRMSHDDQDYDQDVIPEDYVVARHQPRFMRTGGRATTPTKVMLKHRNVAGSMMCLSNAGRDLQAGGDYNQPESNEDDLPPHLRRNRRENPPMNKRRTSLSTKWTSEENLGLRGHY
CR mimetic CP = confirmation of caloric restriction mimetics inhibiting yeast age-related superoxide; superoxide response (% of plate), % at 10 µM; S. cerevisiae aging, superoxide DHE fluorescence; stronger effect = lower value; AID 434994; shares compounds with Yeast superoxide; actives 1% (n = 850);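 active = superoxide signal below 65% of the plate average of sample wells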;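 note: cells aged with compound for 7 days at 30 degrees C before staining; 100% equals mean DHE fluorescence of all compound wells on the plate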
DHE fluor count = compound alters DHE oxidation or fluorescence in yeast | shares compounds with Yeast superoxide | 850 tested, under 10 active | S. cerevisiae BY4741, flow cytometry; stronger effect = lower value | fluorescence response, % at 10 µM | AID 435000;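 active = fluorescence response below 15%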;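 note: percent of the mean fluorescence averaged over all compound wells on the plate; lower means stronger quenching of DHE signal or ROS scavenging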
An asterisk follows results filed as active; ? = inconclusive; / = no result given. Hits are enriched below; roughly 1.9% of the tested compounds scored in any of these assays.

SMILES	GLD-1 RNA inh	MCL1 BIM primary	BCLXL inh	LANA-H2B inh	Yeast superoxide	MEX-5 binding	CR mimetic CP	DHE fluor count
CCC(CO)Oc1cc(NCc2ccc(O)cc2)c2ncn(C(C)C)c2c1 (stereo unspecified)	-0.5	/	/	0.5	64.9*	/	82.6	91.2
CC(=O)Nc1ccc(Nc2nnc(-c3ccc(C)c(S(=O)(=O)NCC4CCCO4)c3)c3ccccc23)cc1 (stereo unspecified)	4.7	-1.4	1.0	-0.7	86.2	1.1	107.0	103.8
Cc1cc(C)nc(NNS(=O)(=O)c2c(F)cc(F)cc2Br)n1	-0.4	/	/	6.4	101.8	/	/	/
CCC(NC(=O)CSc1nnnn1C1CC1)c1ccc(Br)cc1 (stereo unspecified)	-3.7	2.6	0.4	-10.2	95.2	/	/	/
N#Cc1ccc(N2CCN(C(=O)c3cccc(F)c3)CC2)c(F)c1	-0.3	-6.3	-0.1	2.6	108.7	-2.2	99.1	102.4
Cc1ccc(NC(=O)CSc2nnc(N)s2)cc1S(=O)(=O)N1CCOCC1	7.7	4.0	2.8	-3.9	100.8	?	/	/
O=C1CCCC2=C1C(c1cccs1)Nc1ccc3ncccc3c12 (stereo unspecified)	3.9	12.5	4.9	0.2	82.2	-0.8	/	/
O=C(Cc1ccc(Cl)cc1)Nc1cc(S(=O)(=O)N2CCOCC2)ccc1N1CCCC1	3.8	-7.1	-6.7	-2.4	100.9	2.1	134.3	122.4
OCCCNc1ncnc2c1cnn2-c1ccc(Cl)cc1	-2.0	-5.8	3.9	1.9	92.4	-2.7	91.6	90.2
O=C1N=C(N2CCN(c3cccc4ccccc34)CC2)S/C1=C/c1cccs1	4.7	2.4	-1.1	-2.6	117.7	2.0	/	/
CC(C)(C)N(Cc1ccccc1)C(=O)COC(=O)/C=C/c1ccc2c(c1)OCO2	2.7	-8.3	1.5	-1.2	89.0	/	/	/
O=C(/C=C/c1cccc(F)c1)OCC(=O)N1CCc2ccccc21	0.9	/	/	-5.5	97.9	/	/	/
CSCCC(NC(=O)c1ccccc1Br)C(=O)NCc1ccc(F)cc1 (stereo unspecified)	7.0	-7.4	-1.2	-0.6	23.1*	-3.0	88.4	108.8
COc1ccc(C)cc1S(=O)(=O)Nc1cc(Cl)ccc1Cl	2.3	-0.8	-3.0	12.7	90.8	-1.2	92.2	96.8
N#C/C(=N\Nc1cccc(C(F)(F)F)c1)C(=O)c1ccsc1	4.8	3.8	9.1	-0.5	63.7*	1.4	107.8	106.2
COc1ccccc1-c1nnc(NC(=O)c2ccc(S(=O)(=O)N(C)CC3CCCO3)cc2)o1 (stereo unspecified)	-0.4	2.9	7.4	-4.2	94.2	-0.7	94.2	96.2
CNS(=O)(=O)c1cc(-c2nnc(Nc3ccc(NC(C)=O)cc3)c3ccccc23)ccc1C	0.9	-1.4	4.1	-3.0	51.0*	-2.1	104.5	96.0
CCCCCOc1ccc(NC(=O)C2OC3OC(C)(C)OC3C3OC(C)(C)OC23)cc1 (stereo unspecified)	-4.1	21.2	5.7	-6.0	79.5	-2.9	/	/
Cc1nc2ccccc2c(=O)n1/N=C/c1cc(Br)ccc1O	-2.7	5.2	3.3	4.8	64.0*	0.8	106.0	103.6
N#Cc1ccc(Cl)cc1NC(=O)CNCc1cccs1	-5.4	-4.8	0.8	4.7	63.4*	2.3	95.8	92.6
O=C(COc1ccccc1F)Nc1nnc(-c2ccncc2)s1	3.3	10.6	4.0	2.5	55.4*	-6.7	114.8	107.6
O=C(NCc1cccc(Cl)c1)c1cccc(S(=O)(=O)N2CCCC2)c1	3.9	-5.3	-0.6	-3.5	94.4	/	/	/
CN(C)/C(=N\S(=O)(=O)c1ccc(F)cc1)c1ccccc1	7.3	14.0	12.9	-6.2	89.0	2.1	/	/
Cc1ccc(S(=O)(=O)N2[C@@H](c3ccccc3F)C(C(=O)O)=CC[C@H]2c2cccc(Cl)c2)cc1	2.6	6.3	3.3	3.1	89.4	/	/	/
CCOc1ccc2nc(SCC(=O)c3ccc(O)cc3O)sc2c1	-4.7	-4.3	-5.0	-4.9	50.1*	1.2	101.3	94.1
SMILES	GLD-1 RNA inh	MCL1 BIM primary	BCLXL inh	LANA-H2B inh	Yeast superoxide	MEX-5 binding	CR mimetic CP	DHE fluor count
COc1ccc(Cl)cc1NC(=O)C(C)N1CCN(c2ccccn2)CC1 (stereo unspecified)	4.1	-4.7	-3.1	3.2	104.5	2.6	96.9	96.1
C=CCn1c(SCC(=O)Nc2cc(C)ccc2OC)nnc1-c1ccco1	-2.7	3.1	0.8	3.4	115.5	-0.3	95.8	91.1
CCC(C(=O)NC1CCCCC1)N(Cc1cccs1)C(=O)CCC(=O)Nc1cc(C)on1 (stereo unspecified)	6.9	-2.6	2.8	8.9	91.0	0.0	/	/
COc1ccc(NC(C)=O)cc1NC(C)C(=O)Nc1ccc(S(=O)(=O)N2CCCCC2)cc1 (stereo unspecified)	-2.0	5.1	5.3	-1.0	116.4	/	/	/
CCC(C)(C)NC(=O)C(c1cccc(OC)c1OC)N(C(=O)CCC(=O)Nc1cc(C)on1)C(C)C (stereo unspecified)	-1.8	5.5	1.7	-1.0	110.7	1.6	/	/
O=C(NC1=C(Nc2ccc(Cl)cc2)C(=O)c2ccccc2C1=O)c1ccccc1	-0.7	16.3	9.5	-5.2	106.9	-0.5	/	/
CN(C)c1ccc(C(=O)OCC(=O)c2ccc[nH]2)cc1	0.9	/	/	2.2	80.0	/	/	/
CCNC(=S)N=Nc1c(O)[nH]c2ccc([N+](=O)[O-])cc12	-1.1	5.2	24.4	-1.2	96.6	-4.9	/	/
Cc1cc(/C=N/NC(=O)C(O)(c2ccccc2)c2ccccc2)c(C)n1-c1ccc(C(=O)O)cc1	-2.5	12.5	5.0	-5.3	55.5*	-1.2	96.4	105.2
COc1cc(S(=O)(=O)Nc2ccccc2C)ccc1Cl	-0.5	1.9	5.8	-1.5	97.8	-2.1	100.2	99.8
CCN1CCN(c2nc3ccccc3nc2C(C#N)S(=O)(=O)c2ccc(C)cc2)CC1 (stereo unspecified)	-0.4	6.8	9.7	1.4	92.9	-1.2	/	/
COc1ccccc1C(CNC(=O)c1ccc(NS(=O)(=O)c2ccc3c(c2)OCCO3)cc1)N(C)C (stereo unspecified)	-1.4	-4.7	2.8	1.4	69.9	0.9	/	/
CCOC(=O)C1CCN(C(=O)c2cc(CN3C(=O)c4ccccc4C3=O)ccc2OCC)CC1	5.7	-4.7	-0.3	0.0	98.6	2.0	/	/
CNC(=O)c1ccc(Nc2nnc(-c3ccc(C)c(S(=O)(=O)NCC4CCCO4)c3)c3ccccc23)cc1 (stereo unspecified)	-3.1	3.9	6.0	-3.6	102.8	-1.3	110.4	114.4
COc1ccc(NC(=O)[C@@H]2CCCN2S(=O)(=O)c2ccccc2F)cc1S(=O)(=O)N1CCCCC1	5.2	/	/	-1.9	112.3	/	/	/
COc1ccccc1CCC(=O)Nc1cc(S(=O)(=O)N2CCOCC2)ccc1N1CCCC1	-1.5	0.8	3.3	-22.1	93.6	-1.6	/	/
CC(OC(=O)/C(C#N)=C/c1ccc(N(C)C)cc1)C(=O)N(C)c1ccccc1 (stereo unspecified)	-159.9	-100.2	-70.9	-3.5	102.8	1.0	/	/
O=C1CC(/C=C/c2ccc([N+](=O)[O-])cc2)=Nc2ccccc2N1	-0.8	1.9	0.2	-3.6	73.1	/	/	/
C/C(=C\c1ccccc1)C(=O)Nc1ccc(S(=O)(=O)Nc2ncccn2)cc1	3.5	4.5	3.4	2.5	86.4	-0.2	/	/
CCOc1ccc(-c2c(=O)n(O)c3ccccc3[n+]2[O-])cc1	-6.4	-5.7	-2.0	3.0	136.7	-3.8	/	/

Screening data: PubChem, several laboratories
